# Experimental data reported in the supplement of paper PMC8728848.
# The entries come from a sample that favours the strongest signals as a whole.
# Key:
# Assay in all cases: glycan array binding signal (z-score within array); higher = stronger binding
# Settings in all cases: glycan notation: IUPAC condensed, linker removed
# [1] = molecular target: Fuc(a1-2)Gal(b1-3)[Fuc(a1-4)]GlcNAc(b1-3)[Fuc(a1-3)[Gal(b1-4)]GlcNAc(b1-6)]Gal(b1-4)Glc
# How it was run: (§1)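 Columns mapping to the same glycan were averaged after glycan names were converted to IUPAC-condensed notation. The data come from 3228 arrays in the Consortium for Functional Glycomics database, limited to those with an available protein sequence. Binding is reported as a within-array Z-score averaged across arrays of one protein sequence and across linkers.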
# [2] = molecular target: Fuc(a1-2)[Gal(a1-3)]Gal(b1-3)GalNAc(b1-3)Gal(a1-4)Gal(b1-4)Glc
# How it was run: as §1
# [3] = molecular target: Fuc(a1-2)[Gal(a1-3)]Gal(b1-4)GlcNAc(b1-3)GalNAc
# How it was run: as §1
# [4] = molecular target: Fuc(a1-2)[GalNAc(a1-3)]Gal(b1-3)GlcNAc(b1-3)GalNAc
# How it was run: as §1
# [5] = molecular target: Fuc(a1-3)[Gal(b1-4)]GlcNAc
# How it was run: as §1
# [6] = molecular target: Fuc(a1-3)[Gal3S(b1-4)]Glc
# How it was run: as §1
# Gal(a1-3)GalNAc = molecular target: Gal(a1-3)GalNAc
# How it was run: as §1
# Gal(a1-4)GlcNAc = molecular target: Gal(a1-4)GlcNAc
# How it was run: as §1
# [7] = molecular target: Gal(b1-3)GlcNAc(b1-3)GalNAc
# How it was run: as §1
# [8] = molecular target: Gal(b1-3)GlcNAc(b1-6)[Gal(b1-3)]GalNAc
# How it was run: as §1
# [9] = molecular target: Gal(b1-3)[Fuc(a1-4)]GlcNAc(b1-2)Man
# How it was run: as §1
# [10] = molecular target: Gal(b1-3)[Fuc(a1-4)]GlcNAc(b1-6)GalNAc
# How it was run: as §1
# [11] = molecular target: Gal(b1-4)GlcNAc(a1-6)Gal(b1-4)GlcNAc
# How it was run: as §1
# [12] = molecular target: Gal(b1-4)GlcNAc(b1-2)Man(a1-3)[Gal(b1-4)GlcNAc(b1-2)Man(a1-6)]Man(b1-4)GlcNAc(b1-4)GlcNAc
# How it was run: as §1
# [13] = molecular target: Gal(b1-4)GlcNAc(b1-2)[Gal(b1-4)GlcNAc(b1-4)]Man(a1-3)[GlcNAc(b1-4)][Gal(b1-4)GlcNAc(b1-2)[Gal(b1-4)GlcNAc(b1-6)]Man(a1-6)]Man(b1-4)GlcNAc(b1-4)GlcNAc
# How it was run: as §1
# [14] = molecular target: Gal(b1-4)GlcNAc(b1-6)[Gal(b1-3)]GalNAc
# How it was run: as §1
# [15] = molecular target: Gal3S(b1-4)[Fuc(a1-3)]GlcNAc
# How it was run: as §1
# Gal4S(b1-4)GlcNAc = molecular target: Gal4S(b1-4)GlcNAc
# How it was run: as §1
# Gal6S(b1-3)GlcNAc6S = molecular target: Gal6S(b1-3)GlcNAc6S
# How it was run: as §1
# [16] = molecular target: GlcNAc(a1-4)Gal(b1-4)GalNAc
# How it was run: as §1
# [17] = molecular target: GlcNAc(b1-3)Gal(b1-4)GlcNAc(b1-3)Gal(b1-4)GlcNAc(b1-3)Gal(b1-4)GlcNAc(b1-2)Man(a1-3)[GlcNAc(b1-3)Gal(b1-4)GlcNAc(b1-3)Gal(b1-4)GlcNAc(b1-3)Gal(b1-4)GlcNAc(b1-2)Man(a1-6)]Man(b1-4)GlcNAc(b1-4)GlcNAc
# How it was run: as §1
# [18] = molecular target: GlcNAc(b1-3)Gal(b1-4)GlcNAc(b1-3)Gal(b1-4)GlcNAc(b1-3)Gal(b1-4)GlcNAc(b1-3)Gal(b1-4)GlcNAc(b1-2)[GlcNAc(b1-3)Gal(b1-4)GlcNAc(b1-3)Gal(b1-4)GlcNAc(b1-3)Gal(b1-4)GlcNAc(b1-3)Gal(b1-4)GlcNAc(b1-6)]Man(a1-6)[GlcNAc(b1-3)Gal(b1-4)GlcNAc(b1-3)Gal(b1-4)GlcNAc(b1-3)Gal(b1-4)GlcNAc(b1-3)Gal(b1-4)GlcNAc(b1-2)Man(a1-3)]Man(b1-4)GlcNAc(b1-4)[Fuc(a1-6)]GlcNAc
# How it was run: as §1
# [19] = molecular target: Man(a1-2)Man(a1-2)Man(a1-3)Man
# How it was run: as §1
# [20] = molecular target: Man(a1-2)Man(a1-2)Man(a1-6)[Man(a1-3)]Man
# How it was run: as §1
# Man(a1-2)Man(a1-3)Man = molecular target: Man(a1-2)Man(a1-3)Man
# How it was run: as §1
# [21] = molecular target: Man(a1-2)Man(a1-3)[Man(a1-2)Man(a1-6)]Man(a1-6)[Man(a1-2)Man(a1-2)Man(a1-3)]Man
# How it was run: as §1
# [22] = molecular target: Man(a1-2)Man(a1-3)[Man(a1-2)Man(a1-6)]Man(a1-6)[Man(a1-2)Man(a1-2)Man(a1-3)]Man(b1-4)GlcNAc(b1-4)GlcNAc
# How it was run: as §1
# [23] = molecular target: Man(a1-2)Man(a1-3)[Man(a1-6)]Man(a1-6)[Man(a1-2)Man(a1-3)]Man(b1-4)GlcNAc(b1-4)GlcNAc
# How it was run: as §1
# [24] = molecular target: Man(a1-2)Man(a1-6)[Man(a1-3)]Man(a1-6)[Man(a1-2)Man(a1-2)Man(a1-3)]Man
# How it was run: as §1
# [25] = molecular target: Man(a1-2)Man(a1-6)[Man(a1-3)]Man(a1-6)[Man(a1-2)Man(a1-2)Man(a1-3)]Man(b1-4)GlcNAc(b1-4)GlcNAc
# How it was run: as §1
# [26] = molecular target: Man(a1-3)[Man(a1-6)]Man(a1-6)[Man(a1-2)Man(a1-3)]Man(b1-4)GlcNAc(b1-4)GlcNAc
# How it was run: as §1
# [27] = molecular target: Man(a1-3)[Man(a1-6)]Man(a1-6)[Man(a1-3)]Man(b1-4)GlcNAc(b1-4)GlcNAc
# How it was run: as §1
# [28] = molecular target: Man(a1-3)[Man(a1-6)]Man(b1-4)GlcNAc(b1-4)GlcNAc
# How it was run: as §1
# Man(a1-6)Man = molecular target: Man(a1-6)Man
# How it was run: as §1
# [29] = molecular target: Neu5Ac(a2-3)Gal(b1-4)GlcNAc(b1-2)Man(a1-3)[GlcNAc(b1-4)][Neu5Ac(a2-3)Gal(b1-4)GlcNAc(b1-2)Man(a1-6)]Man(b1-4)GlcNAc(b1-4)GlcNAc
# How it was run: as §1
# [30] = molecular target: Neu5Ac(a2-3)Gal(b1-4)GlcNAc(b1-3)Gal(b1-4)[Fuc(a1-3)]GlcNAc
# How it was run: as §1
# [31] = molecular target: Neu5Ac(a2-3)Gal(b1-4)GlcNAc(b1-6)[Neu5Ac(a2-3)Gal(b1-3)]GalNAc
# How it was run: as §1
# [32] = molecular target: Neu5Ac(a2-3)[GalNAc(b1-4)]Gal(b1-4)Glc
# How it was run: as §1
# [33] = molecular target: Neu5Ac(a2-6)Gal(b1-4)GlcNAc(b1-2)Man(a1-3)[Gal(b1-4)GlcNAc(b1-2)Man(a1-6)]Man(b1-4)GlcNAc(b1-4)GlcNAc
# How it was run: as §1
# [34] = molecular target: Neu5Ac(a2-6)Gal(b1-4)GlcNAc(b1-2)Man(a1-3)[GlcNAc(b1-2)Man(a1-6)]Man(b1-4)GlcNAc(b1-4)GlcNAc
# How it was run: as §1
# [35] = molecular target: Neu5Ac(a2-6)Gal(b1-4)GlcNAc(b1-3)Gal(b1-3)GlcNAc
# How it was run: as §1
# Neu5Ac(a2-6)GalNAc = molecular target: Neu5Ac(a2-6)GalNAc
# How it was run: as §1
# [36] = molecular target: Neu5Ac(a2-6)GlcNAc(b1-4)GlcNAc(b1-4)GlcNAc
# How it was run: as §1
binder,measurement,setting,value
Banana lectin (Musa acuminata) (protein) MNGAIKVGAWGGNGGSAFDMGPAYRIISVKIFSGDVVDAVDVTFTYYGKTETRHFGGSGGTPHEIVLQEGEYLVGMKGEFGNYHGVVVVGKLGFSTNKKSYGPFGNTGGTPFSLPIAAGKISGFFGRGGDFIDAIGVYLEP,glycan array binding signal (z-score),[1],-0.195
same,glycan array binding signal (z-score),[2],-0.195
same,glycan array binding signal (z-score),[3],-0.195
same,glycan array binding signal (z-score),[4],-0.188
same,glycan array binding signal (z-score),[5],-0.193
same,glycan array binding signal (z-score),[6],-0.192
same,glycan array binding signal (z-score),Gal(a1-3)GalNAc,-0.194
same,glycan array binding signal (z-score),Gal(a1-4)GlcNAc,-0.194
same,glycan array binding signal (z-score),[7],-0.195
same,glycan array binding signal (z-score),[8],-0.173
same,glycan array binding signal (z-score),[9],-0.19
same,glycan array binding signal (z-score),[10],-0.19
same,glycan array binding signal (z-score),[11],-0.196
same,glycan array binding signal (z-score),[12],-0.161
same,glycan array binding signal (z-score),[13],-0.197
same,glycan array binding signal (z-score),[14],-0.193
same,glycan array binding signal (z-score),[15],-0.19
same,glycan array binding signal (z-score),Gal4S(b1-4)GlcNAc,-0.195
same,glycan array binding signal (z-score),Gal6S(b1-3)GlcNAc6S,-0.195
same,glycan array binding signal (z-score),[16],-0.174
same,glycan array binding signal (z-score),[17],-0.179
same,glycan array binding signal (z-score),[18],-0.139
same,glycan array binding signal (z-score),[19],3.39
same,glycan array binding signal (z-score),[20],8.43
same,glycan array binding signal (z-score),Man(a1-2)Man(a1-3)Man,5.44
same,glycan array binding signal (z-score),[21],7.92
same,glycan array binding signal (z-score),[22],3.85
same,glycan array binding signal (z-score),[23],6.18
same,glycan array binding signal (z-score),[24],6.72
same,glycan array binding signal (z-score),[25],7.63
same,glycan array binding signal (z-score),[26],5.95
same,glycan array binding signal (z-score),[27],3.55
same,glycan array binding signal (z-score),[28],7.64
same,glycan array binding signal (z-score),Man(a1-6)Man,-0.076
same,glycan array binding signal (z-score),[29],-0.191
same,glycan array binding signal (z-score),[30],-0.195
same,glycan array binding signal (z-score),[31],-0.194
same,glycan array binding signal (z-score),[32],-0.193
same,glycan array binding signal (z-score),[33],-0.142
same,glycan array binding signal (z-score),[34],-0.102
same,glycan array binding signal (z-score),[35],-0.194
same,glycan array binding signal (z-score),Neu5Ac(a2-6)GalNAc,-0.192
same,glycan array binding signal (z-score),[36],-0.194
